The campaign covered roughly 360,000 compounds. About 11,000 (3.1%) were called active. Roughly 2% stayed inconclusive and do not appear here. The sample as a whole holds a higher share of actives than the screen did. Values without a mark were called inactive. Rule as the data show it: active = fluorescence intensity above about 16000; inconclusive = no clear call, values can overlap the other calls; inactive = below that.
Assay: counter-screen for toxin protease inhibitors: compound fluorescence, primary screen, artefact control for toxin protease inhibitor project, biochemical, multiplex microsphere, HTS (AID 624483)
Conditions: compound autofluorescence counterscreen, microsphere flow cytometry; stronger effect = higher value
Compound CCOC(=O)C1CCCN(C(=O)c2ccc(C)c(F)c2)CC1 (stereo not drawn) has a fluorescence intensity of 3730. In the case of COc1ccc(Cl)cc1NC(=O)CN(C)Cc1ccc(OC)c(OC)c1, the fluorescence intensity is reported as 4460. With Cc1cc2oc(=O)cc(CN(C)Cc3ccccc3)c2cc1Cl the fluorescence intensity was 6000. In the case of CCn1c(O)c2ccc(C(=O)N=NC(=O)c3cccnc3)cc2c1O, the fluorescence intensity is reported as 22400 (active). For CC(=O)NC(C)(C)C1CC=C(C)/C(=N\O)C1 (stereo not drawn), the fluorescence intensity was 17100 (active). Work on O=C(Nc1ccccc1N1CCN(C(=O)c2ccccc2)CC1)c1ccco1 yielded a fluorescence intensity of 3700. Work on Cn1c2c(c(=O)n(C)c1=O)C(c1cccc(F)c1)C(C#N)=C(N)O2 (stereo not drawn) yielded a fluorescence intensity of 4470. In the case of COc1cccc(C(O)c2ncc(-c3ccc4ccccc4c3)[nH]2)c1 (stereo not drawn), the fluorescence intensity is reported as 4120. Work on COc1cccc(NC(=O)CSc2nnc(C3CCCCC3)n2N)c1 yielded a fluorescence intensity of 7460. Work on COc1cc(Cl)cc(C2NC(=O)NC(C)=C2C(=O)NCc2ccccc2)c1O (stereo not drawn) yielded a fluorescence intensity of 6250. Cc1ccc(NC(=O)C(C)Sc2nnc(C3CC3)n2C2CC2)cc1S(=O)(=O)N1CCOCC1 (stereo not drawn) showed a fluorescence intensity of 3820. In the case of CCOC(=O)N1CCC(NC(=O)C(C)n2c3ccccc3c3cnn(C)c(=O)c32)CC1 (stereo not drawn), the fluorescence intensity is reported as 3150. With CCCC(=O)N1CCC1(C)C(=O)NS(=O)(=O)c1ccc(Cl)cc1 (stereo not drawn) the fluorescence intensity was 2920. In the case of COc1ccccc1NC(=O)c1c(Br)cnn1C, the fluorescence intensity is reported as 2020. With COc1ccc(-c2nnn(CC(=O)N(CCO)C(C(=O)NC3CCCC3)c3ccc(F)cc3)n2)cc1 (stereo not drawn) the fluorescence intensity was 20700 (active). CCCS(=O)(=O)NC(=O)C1(C)CCCN(C(=O)c2ccnc(Cl)c2)C1 (stereo not drawn) showed a fluorescence intensity of 3780. In the case of Cc1nc2ccccc2c2oc(C(=O)NCCCN3CCC(C)CC3)cc12, the fluorescence intensity is reported as 6790. For C(=C\c1ccccc1)/CSc1nnc(-c2cccnc2)n1Cc1ccco1, the fluorescence intensity was 23400 (active). Work on CN(C)/C=C/C(=O)c1ccccc1F yielded a fluorescence intensity of 4920. CCc1nc2c(OCCOc3ccccc3)cccn2c1N(C=O)Cc1ccc(OC)cc1 showed a fluorescence intensity of 3280. In the case of COc1cc(F)ccc1-c1cc(C(=O)NCC2CCCCC2)[nH]n1, the fluorescence intensity is reported as 3000. Cc1cc2nc(-c3ccc(Cl)cc3)c(Cc3cccc(F)c3)n2c(C)c1Br showed a fluorescence intensity of 6020. Cn1c(=O)c2c(nc(SCCNS(=O)(=O)c3ccccc3)n2C)n(C)c1=O gave a fluorescence intensity of 10500. Work on Cc1cc(C)cc(NC(=O)COC(=O)c2cc(C)oc2C)c1 yielded a fluorescence intensity of 4090. CCCCCCCCOC1OC(CO)C(O)C(O)C1NC(C)=O (stereo not drawn) showed a fluorescence intensity of 4290. For O=C(Nc1ccc2c(c1)OCCO2)C(C1CC1)N1CCC(Cc2ccccc2)CC1 (stereo not drawn), the fluorescence intensity was 5440. O=C(COc1ccc(Cl)cc1)Nc1ccc2c(c1)OCO2 gave a fluorescence intensity of 3940. O=C(COC(=O)c1ncc(Cl)c(Cl)c1Cl)NNC(=O)c1ccccc1 gave a fluorescence intensity of 4100. COCCOC1CCN(C(=O)c2ccc(OC)c(OC3CCN(C(C)C)CC3)c2)CC1 showed a fluorescence intensity of 5660. In the case of CCCN(CCC)CCNC(=O)c1cc2c(C)nc3ccccc3c2o1, the fluorescence intensity is reported as 23700 (active). C=CCn1c(COc2ccc(F)cc2)nnc1SCC(=O)Nc1cccc(S(N)(=O)=O)c1 gave a fluorescence intensity of 4780. Cc1ccc(N)cc1-n1c(C)ccc1C gave a fluorescence intensity of 9500. O=C(CC(NCCN1CCOCC1)C(=O)O)Nc1cccc(Cl)c1 (stereo not drawn) showed a fluorescence intensity of 3410. For CC(C)CCNC(=O)C(C)N(C(=O)Cn1nnc(-c2ccc(F)cc2)n1)C1CCCC1 (stereo not drawn), the fluorescence intensity was 23500 (active). With O=C(Cc1ccc(-n2c(=O)[nH]c3ccccc3c2=O)cc1)N1CCN(c2cccc(Cl)c2)CC1 the fluorescence intensity was 22000 (active). In the case of Cc1ccc(S(=O)(=O)N(c2cccc(C)c2)C2CCS(=O)(=O)C2)cc1 (stereo not drawn), the fluorescence intensity is reported as 21200 (active). With O=C(/C=C/[C@H]1O[C@@H](n2ccc(=O)[nH]c2=O)[C@H](O)[C@@H]1O)NCc1ccccn1 the fluorescence intensity was 4540. Work on Cc1nc(Nc2ccc(S(=O)(=O)N3CCCC3)cc2)c2nnn(Cc3ccccc3)c2n1 yielded a fluorescence intensity of 2010. With CN(Cc1ccccc1)c1nc2c(c(=O)[nH]c(=O)n2C)n1CCSc1nc2ccccc2[nH]1 the fluorescence intensity was 3450. In the case of CCc1nc2ccc(C(=O)N(C)Cc3ccco3)cn2c1N(C)C(=O)Cc1ccccc1, the fluorescence intensity is reported as 3670. N#CCCN(C(=O)Nc1ccc(Cl)c(Cl)c1)C1CCCCC1 gave a fluorescence intensity of 2920. For CCN(CCN(C)C)C(=O)c1ccc2nc(C)c(N(C)C(=O)CCc3ccccc3)n2c1, the fluorescence intensity was 3720. For O=C(C[n+]1ccc2c(c1)nnn2-c1ccccc1)c1ccc(Cl)cc1, the fluorescence intensity was 5380. Work on CCOC(=O)[C@]12CCCC=C1N(Cc1ccc(Cl)cc1Cl)C(=O)[C@H](CC(=O)N1CCCCC1)C2 yielded a fluorescence intensity of 6000. With Cc1cccc(NC(=O)CSc2nnc(CCCCCNC(=O)OC(C)(C)C)o2)c1C the fluorescence intensity was 20100 (active). CC(=O)c1ccc(NC(=O)CSc2nc3ccccc3c(=O)n2CCCN2CCOCC2)cc1 showed a fluorescence intensity of 3650. Work on CCCc1nc(-c2ccccc2O)n(-c2ccccc2)n1 yielded a fluorescence intensity of 3640. CCc1cccc2c(=O)c(C(=O)NCCCOC)c[nH]c12 gave a fluorescence intensity of 4150. Cc1ccc(-c2nc(COC(=O)c3c(C)noc3C)cs2)cc1 showed a fluorescence intensity of 9900. CC(=O)c1cccc(-c2cnc3c(NC=O)cc(-c4ccc(N5CCN(C)CC5)cc4)cn23)c1 gave a fluorescence intensity of 3240. In the case of CCN1C(=O)[C@@H]2[C@@H]3CN(S(=O)(=O)c4ccccc4C)[C@@H](c4ccc(Cl)cc4)[C@@H]3C(=O)C[C@@H]2C1=O, the fluorescence intensity is reported as 5460. For Nc1nonc1-c1nc2ccccc2n1CCC(=O)O, the fluorescence intensity was 23600 (active). With C/C(=N\O)C1(C)N(O)C(C)(C)C(c2ccc(Br)cc2)=[N+]1[O-] (stereo not drawn) the fluorescence intensity was 25600 (active). With COCCNc1ncnc2c1ncn2[C@H]1CN(CCN2CCOCC2)C[C@@H](CO)O1 the fluorescence intensity was 3590. With CN(c1cccc(NC(=O)Nc2ccc(Cl)cc2)c1)S(C)(=O)=O the fluorescence intensity was 16900 (active). In the case of COC(=O)[C@]12CCCCC=C1N(Cc1ccco1)C(=O)[C@H](CC(=O)NCCCCc1ccccc1)C2, the fluorescence intensity is reported as 5100. COc1ccc(S(=O)(=O)N2CCC(C(=O)N3CCCC3)CC2)cc1C showed a fluorescence intensity of 2980. In the case of Cc1cccc(NC(=S)N2CCC(O)CC2)c1C, the fluorescence intensity is reported as 4400. For COc1ccccc1CNC(=O)C1CCN(c2nc3ccccc3o2)CC1, the fluorescence intensity was 21300 (active). With COC(=O)Nc1ccc(S(=O)(=O)N(C)CC(F)(F)C(F)F)cc1 the fluorescence intensity was 3990. Compound O=C(CCc1ccc(S(=O)(=O)N2CCOCC2)cc1)NN=C1CCCCCCC1 has a fluorescence intensity of 2120. CCOC(=O)C1=C(COC(=O)[C@H](C)NS(=O)(=O)c2ccccc2F)NC(=O)NC1C (stereo partly drawn) showed a fluorescence intensity of 3650. In the case of CC(C)OCCCNc1nc2c(c(=O)n(Cc3ccccc3F)c(=O)n2C)n1C, the fluorescence intensity is reported as 23400 (active). For CCOCCCNS(=O)(=O)Cc1ccccc1, the fluorescence intensity was 18800 (active). With CCOC(=O)N1CCN(C(=S)Nc2ccc(C)cc2C)CC1 the fluorescence intensity was 2140. Work on C=CCSc1nnc(Cn2c(=O)sc3ccccc32)n1C yielded a fluorescence intensity of 5480. For CC(C)CCN1NC2(CCC(C)CC2)NC1=S (stereo not drawn), the fluorescence intensity was 3830. With Cc1nn(-c2ncc(C(F)(F)F)cc2Cl)c(=O)n1-c1ccccc1 the fluorescence intensity was 2340. With CSc1nsc(SCC(=O)Nc2cc(C(=O)O)ccc2C)n1 the fluorescence intensity was 4170. In the case of CCOC(=O)C1CCN(C(=O)COc2cccc3ccccc23)CC1, the fluorescence intensity is reported as 5570. CC(=O)c1c(C)oc2ccc(NS(=O)(=O)c3ccccc3)cc12 gave a fluorescence intensity of 5190. In the case of Cc1ccccc1SCC(=O)OCC(=O)N1CC(=O)Nc2ccccc21, the fluorescence intensity is reported as 3940. With COc1ccc(-c2csc(N3CCN(Cc4ccc5c(c4)OCO5)CC3)n2)cc1 the fluorescence intensity was 23000 (active). For Cc1c(C(=O)Nc2ccccc2Cl)oc2ccc(S(=O)(=O)N3CCC4(CC3)OCCO4)cc12, the fluorescence intensity was 22400 (active). Work on Nc1nnnn1/N=C/c1cccc(Br)c1 yielded a fluorescence intensity of 3440. With C/C(=N\NC(=S)Nc1ccc(C)cc1)c1cc2ccccc2o1 the fluorescence intensity was 4230. For CC(=O)NC1=NC(=O)CS1, the fluorescence intensity was 22000 (active). Compound CC1CCN(C(=O)c2cc3nc(C4CC4)cc(C(F)(F)F)n3n2)CC1 has a fluorescence intensity of 3040. With CCn1c(CSCc2c(Cl)cccc2Cl)n[nH]c1=S the fluorescence intensity was 5080. For N#CC1=C(N)Oc2cc(O)ccc2C1C1CCCCC1 (stereo not drawn), the fluorescence intensity was 4810. In the case of Brc1ccc2nc(-c3ccccc3)c(Cc3ccccc3)n2c1, the fluorescence intensity is reported as 6060. Work on N=c1c2c3c(sc2ncn1CCCN1CCOCC1)CCCCC3 yielded a fluorescence intensity of 6250. CC1(C)Oc2ccc3ccc(=O)oc3c2/C(=C/NCCO)C1=O gave a fluorescence intensity of 2160. With COc1ccc(C(=O)Cn2nnc(-c3ccc(N4CCOCC4)cc3)n2)cc1OC the fluorescence intensity was 24200 (active). Work on CCCCc1c(-c2ccc(Cl)cc2)ncn1CCc1ccccc1OC yielded a fluorescence intensity of 6340. With CC(C)N(C(=O)CSc1nc(COc2ccccc2)nc2ccccc12)C(C)C the fluorescence intensity was 3830. COc1cccc(N(CC(=O)NC2CCCC2)C(=O)Cn2nnc(-c3ccc(C)o3)n2)c1 gave a fluorescence intensity of 5040. In the case of CCCNC(=O)COc1coc(CN2CCN(Cc3ccccc3)CC2)cc1=O, the fluorescence intensity is reported as 5680. Work on O=C(CN1CCN(c2ccccn2)CC1)NC1CCCCC1 yielded a fluorescence intensity of 5140. O=C(C(Cl)Cl)N1CCN(c2ccccn2)CC1 showed a fluorescence intensity of 2340. O=C(NC1CCCC1)C(c1ccco1)N(C(=O)c1csnn1)c1ccccc1 (stereo not drawn) showed a fluorescence intensity of 3410. For Cc1cc(C)cc(-c2nnc(SCC(=O)NC3CC3)o2)c1, the fluorescence intensity was 8900. CCCCn1nnnc1C(c1cccc(OC)c1OC)N1CCN(C/C=C/c2ccccc2)CC1 (stereo not drawn) showed a fluorescence intensity of 5960.

Reference: PubChem BioAssay AID624483 (NMMLSC, 2012)
